Drawing on PubChem BioAssay (EPA / NIEHS), this text covers outcome for 40 compounds.

Results filed as inconclusive are left out. Activity calls are given as the source filed them. How the source made its calls: active means hit-call score of the fitted dose curve at least 0.9, where 1 is the maximum; inconclusive means response in the unintended direction; inactive means score below 0.9.

Sequence of Retinoic acid receptor RXR-alpha (Homo sapiens) (P19793 whole entry, looked up): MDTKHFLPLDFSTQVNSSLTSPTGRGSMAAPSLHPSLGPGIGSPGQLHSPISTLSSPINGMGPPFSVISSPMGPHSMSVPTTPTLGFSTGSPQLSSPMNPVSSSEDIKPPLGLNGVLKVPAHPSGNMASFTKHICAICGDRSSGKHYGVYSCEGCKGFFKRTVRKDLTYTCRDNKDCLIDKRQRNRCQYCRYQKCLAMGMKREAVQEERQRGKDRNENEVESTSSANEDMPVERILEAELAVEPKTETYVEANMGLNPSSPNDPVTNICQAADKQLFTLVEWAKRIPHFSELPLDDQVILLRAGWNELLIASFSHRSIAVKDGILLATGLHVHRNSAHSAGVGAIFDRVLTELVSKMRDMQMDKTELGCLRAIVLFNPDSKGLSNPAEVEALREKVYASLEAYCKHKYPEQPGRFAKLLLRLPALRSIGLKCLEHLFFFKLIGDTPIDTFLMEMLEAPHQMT

The target in the assay is Retinoic acid receptor RXR-alpha (Homo sapiens) (UniProt P19793). Nature of the assay: ATG_RXRa_TRANS: Attagene TRANS-FACTORIAL HepG2 Assay for human Retinoid X Receptor alpha (RXRa) (AID 2283012). The method, then:
ATG_TRANS is a cell-based, multiplexed-readout assay that uses HepG2, a human liver cell line, with measurements taken at 24 hours after chemical dosing in a 24-well plate.ATG_RXRa_TRANS is one of 30 assay component(s) measured or calculated from the ATG_TRANS assay. It is designed to make measurements of mRNA induction, a form of inducible reporter, as detected with fluorescence intensity signals by Reverse transcription polymerase chain reaction (RT-PCR) and Capillary electrophoresis technology.Data from the assay component ATG_RXRa_TRANS was analyzed into 1 assay endpoint. This assay endpoint, ATG_RXRa_TRANS, was analyzed in the positive analysis fitting direction relative to DMSO as the negative control and baseline of activity. Using a type of inducible reporter, measures of mRNA for gain-of-signal activity can be used to understand the reporter gene at the transcription factor-level as they relate to the gene RXRA. Furthermore, this assay endpoint can be referred to as a primary readout, because this assay has produced multiple assay endpoints where this one serves a reporter gene function. To generalize the intended target to other relatable targets, this assay endpoint is annotated to the nuclear receptor intended target family, where the subfamily is non-steroidal.
Human liver HepG2 cells are transiently transfected with multiple reporter transcription units (MRTUs) in 6-well plates using FuGene 6 reagent (Roche; 3 ml FuGene/1 mg DNA). The MRTU constructs are regulated by a cis-regulating element (promoter). […] A major difference between the CIS and TRANS system is that in CIS activities of endogenous TFs are measured, whereas the TRANS assay evaluates changes in activities of exogenous, chimeric NR-Gal4 proteins. […] At the end of 24 hour incubation, total RNA was isolated using TriZol reagent (Invitrogen). The isolated RNA is then reverse-transcribed using oligo(dT) primer and Mo-MLV reverse transcriptase (Invitrogen) with DNAse I (Ambion) treatment for 30 min. The one-tenth of the produced cDNA was amplified by PCR using Taq DNA polymerase (Invitrogen) and two reporter sequence-specific primers. The PCR products were fluorescently labeled by primer extension with 6-arboxyfluorescein (6-FAM) 5'-labeled reporter sequence-specific primer (2 min at 95 C, 20 s at 68 C and 10 min at 72 C) and these products were digested with 5U of HpaI (New England Biolabs) for 2h at 37 C. The fragments were purified using Qiaquick PCR columns (Qiagen), analyzed on an ABI 3130xL genetic analyzer (Applied Biosystems) with peak positions identified by using a set of X-rhodamine (ROX)-labeled MapMarker1000 molecular weight standards (BioVentures). The raw capillary electrophoresis data was processed using Attagraph software (Attagene).
On to `CCCCCCc1ccc(N)cc1`, for which the compound was classed as inactive.
In the case of `O=S(=O)(c1ccc(OCc2ccccc2)cc1)c1ccccc1O`, the compound was called inactive.
Under `O=C(O)CCC(F)(F)C(F)(F)C(F)(F)C(F)(F)C(F)(F)C(F)(F)F` stands “inactive”; under `CC1=CC(=O)c2ccccc2C1=O`, “inactive”; under `Cc1ccc(C(=O)c2ccccc2)cc1`, “inactive”.
Under `O=C1c2ccc(O)c(O)c2C(=O)c2c(O)ccc(O)c21` stands “inactive”.
To `CCN(CC)CC` belongs “inactive”.
In the case of `C[C@]12CC[C@@H]3c4ccc(O)cc4CC[C@H]3[C@@H]1C[C@@H](O)[C@@H]2O`, the compound was called inactive.
As to `Oc1c(Cl)cc(Cl)cc1Sc1cc(Cl)cc(Cl)c1O`, the outcome was inactive.
For the compound `CC(C)(C)c1ccc(CCC=O)cc1`, the result was inactive.
Under `C[C@]12CC[C@@H]3c4ccc(O)cc4CC[C@H]3[C@@H]1CC[C@@H]2OC(=O)CCC1CCCC1` stands “inactive”; under `O=C(O)CN(CCCN(CC(=O)O)CC(=O)O)CC(=O)O`, “inactive”.
Under `O=C(O)CCC(F)(F)C(F)(F)C(F)(F)C(F)(F)C(F)(F)F` stands “inactive”.
For the compound `C=COC(=O)C(C)(C)CCCCCC`, the call was inactive.
Take `COc1cccc(O)c1`: the result was inactive.
Under `CC(C)(C)c1ccc(O)c(O)c1` stands “inactive”.
`O=C(c1cc(O)c(O)c(O)c1)c1ccc(O)c(O)c1O`: the compound was classed as inactive.
Under `COc1cc([N+](=O)[O-])ccc1N` stands “inactive”; under `CC(C)(c1ccc(Oc2ccc(N)cc2)cc1)c1ccc(Oc2ccc(N)cc2)cc1`, “inactive”.
To `C=Cc1ccc(O)c(OC)c1` belongs “inactive”; to `C=CC(=O)OCCC(F)(F)C(F)(F)C(F)(F)C(F)(F)C(F)(F)C(F)(F)C(F)(F)C(F)(F)F`, “inactive”; to `CCc1ccccc1O`, “inactive”.
To `CS(=O)(=O)c1ccc([C@@H](CC2CCCC2)C(=O)Nc2cnccn2)cc1Cl` belongs “inactive”; to `FC(OC(F)(F)C(F)(F)C(F)(F)F)C(F)(F)F` (stereo not given), “inactive”; to `CN(CCO)S(=O)(=O)C(F)(F)C(F)(F)C(F)(F)C(F)(F)C(F)(F)C(F)(F)C(F)(F)C(F)(F)F`, “inactive”.
Turning to `Cc1ccc2ccc3ccc(C)cc3c2c1`, the compound was classed as inactive.
Consider `NCc1cccc(CN)c1`, for which the compound was called inactive.
As for `CCN(CCC#N)c1ccccc1`, the result was inactive.
On to `C=CC(=O)OCC(CO)(COCC(COC(=O)C=C)(COC(=O)C=C)COC(=O)C=C)COC(=O)C=C`, for which the call was inactive.
Under `CCC(C)c1ccccc1O` (stereo not given) stands “inactive”; under `CC(C)CCOCCC(C)C`, “inactive”.
Regarding `Clc1ccc2c(Cl)ccnc2c1`, the outcome was inactive.
For `CC(O)COc1ccccc1` (stereo not given), the result was inactive.
Under `Cc1ccc(C)c(S(=O)(=O)O)c1` stands “inactive”.
Under `OCC(CO)(CBr)CBr` stands “inactive”; under `FC(F)(F)C(F)(F)C(F)(F)C(F)(F)I`, “inactive”.
To `CCCCCCCCCCCCCC[n+]1ccccc1` belongs “inactive”.
Regarding `CCCCCCCCCCCCCCCCCC[N+](C)(C)Cc1ccccc1`, the result was inactive.
In the case of `O=C(Nc1ccc(Cl)c(Cl)c1)c1cc(Cl)cc(Cl)c1O`, the compound was classed as inactive.
To `CCOC(=O)c1nc(C(Cl)(Cl)Cl)n(-c2ccc(Cl)cc2Cl)n1` belongs “inactive”.
